# This is a sample that favours compounds with a hit; in the whole collection about 19% have one here.
# SARS PLpro yeast: inhibitors of SARS-CoV papain-like protease in yeast; S. cerevisiae expressing SARS-CoV PLpro, growth rescue; Potency, µM (series often up to 32.9 µM), actives largely listed as activators; 330,000 compounds, 0.19% hits; AID 485353; calls by dose curve; note: nearly all actives have a fitted effect of over 55% in size
# Pf growth 48h: P. falciparum growth inhibition at 48 hours (one generation); P. falciparum luciferase growth in erythrocytes, 48 h; 310,000 compounds, 5.9% hits; Potency, µM (titrated, usually from 28.7 µM), most hits filed as inhibitors
#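 Luminescence readout; reporter = integrated firefly luciferase in P. falciparum. RBC culture at 2% hematocrit, 0.1% parasitemia final, 37 C/5% CO2; decreased signal taken as growth inhibition.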
# CHX counter: counter-screen hit for Shiga toxin inhibitors, cycloheximide | cell reporter, cycloheximide protein synthesis inhibition counterscreen | max response, % | 300,000 compounds, 12% hits | AID 2314; in the data active = max response mostly above about 13%, no sharp cut-off; inactive = mostly below about 14%; note: read at 38.3 µM for the half of the compounds with a filed dose
# AMA1-RON2 inh: AMA1-RON2 (P. falciparum) interaction inhibition. AlphaScreen AMA1-biotinylated RON2 peptide binding. 360,000 compounds, 0.2% hits. Potency, µM (titrated, usually from 58.2 µM), actives largely listed as inhibitors; note: nearly all actives have a fitted effect of over 45% in size
#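 AMA1 (3D7) with his tag at 25 nM final met compounds first, then biotinylated RON2 peptide at 25 nM; detection used donor plus acceptor beads, 10 µg/mL apiece, read by AlphaScreen after 30 min at room temperature.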
# Shiga toxin inh: inhibitors of Shiga toxin in Vero cells. Vero cells, Shiga toxin protein synthesis inhibition reporter. inhibition, % at 38.7 µM. 290,000 compounds, 9.2% hits. AID 2315; in the data active = inhibition mostly above about 28%, no sharp cut-off; inactive = mostly below about 43%
# Pf growth 96h: P. falciparum growth inhibition at 96 hour, primary screen for plastid delayed-death inhibitors; P. falciparum luciferase reporter growth, 96 h; Potency, µM (titrated, usually from 28.7 µM), usual class: inhibitors; 320,000 compounds, 6.9% hits
#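 Two parasite generations (96 h, 37 C, 5% CO2) of compound exposure in infected erythrocytes (0.05% parasitemia, 2% hematocrit). Luciferase-reporter P. falciparum; decreased luminescence indicates inhibited growth, aimed at apicoplast-acting delayed death.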
# A number is an active result; . = inactive; ? = inconclusive; / = not tested or not shown; [ ] = another dose, or the depositor's remark. Unless noted, calls come from the whole dose curve; as a rule, active = well fitted curve in the direction sought with a large enough effect; inconclusive = small, poorly fitted or top-dose-only effect, or another doubt; inactive = no such curve, though single readings can be large; an effect the other way counts as inactive or inconclusive.
SMILES,SARS PLpro yeast,Pf growth 48h,CHX counter,AMA1-RON2 inh,Shiga toxin inh,Pf growth 96h
CN(c1cccc(NC(=O)CCSc2ccccc2)c1)S(C)(=O)=O,.,.,38,.,35,.
O=C(c1ccco1)N1N=C(c2ccc(Br)cc2)CC1c1ccco1 (stereo unspecified),.[6.58 µM],?,/,.,/,?
O=C(O)C(Cc1ccccc1[N+](=O)[O-])N1C(=O)c2ccccc2C1=O (stereo unspecified),/,/,/,.,/,/
CCOC(=O)[C@H]1[C@H]2COc3cc(OC)ccc3[C@@H]2N2C(=O)N(c3ccc(Cl)cc3)C(=O)[C@@]12C,.,.,.,.,.,5.2µM
CC1(C)CC(=O)C2=C(C1)OC(N)=C(C#N)C2c1cccc(OC(=O)c2ccco2)c1 (stereo unspecified),.,.,.,.,.,2.9µM
O=C(c1ccc(Cl)c(S(=O)(=O)N2CCCCC2)c1)N1CCCC(C(F)(F)F)C1 (stereo unspecified),.,?,/,.,/,?
C/C(=N\NC(=O)C1CCCN(S(=O)(=O)c2ccccc2)C1)c1ccncc1 (stereo unspecified),.,.,.,.,.,?
C/C=C(\C)CN1CCC(Oc2ccc(C(=O)NCc3ccccn3)cc2)CC1,/,.,.,.,.,.
Cc1cc(C(=O)CSc2nnnn2-c2ccccc2)c(C)n1CC1CCCO1 (stereo unspecified),.,.,58,.,49,.
COc1ccccc1NC(=O)C(C)Sc1nccn1C (stereo unspecified),.,.,/,.,/,?
COc1ccc(CNC(=S)NCc2ccc(OC)cc2)cc1,.,.,.,.,.,.
COc1cc(-c2cccs2)cc(=O)c2c(C)oc(C)c12,.,?,.,.,.,11.7µM
O=C(CN1CCCCC1)Nc1nnc(-c2ccc([N+](=O)[O-])cc2)s1,.,.,21,.,.,.
Cc1cccc(NC(=O)CSCC(=O)Nc2cc(C(F)(F)F)ccc2N2CCOCC2)c1,/,/,/,.,/,/
Cc1cncc(N2CCN(c3ccccn3)CC2)n1,/,/,/,.,/,/
O=C(O)c1n[nH]c2c1CC(C1CCCCC1)CC2 (stereo unspecified),.,.,/,.,/,.
C=CCNCC(=O)Nc1sc2c(c1C(=O)Nc1ccc(OC)cc1OC)CCC2,.,12µM,.,.,.,.
COc1ccc(NC(=O)CSc2nc3c(c(=O)n2-c2ccc(F)cc2)SCC3)cc1,.,.,.,.,.,10µM
COc1nc(NC(C)(C)C)nc(Oc2ccc(=O)n(C)n2)n1,.,/,.,.,.,11.7µM
CN(CCO)C1=NS(=O)(=O)c2cc([N+](=O)[O-])ccc21,.,4.1µM,.,.,.,.
Cc1c(CC(=O)NC(C)C)c(=O)oc2cc3c(cc12)CCC(C)(C)O3,.,.,35.4,.,53.9,.
COc1cc(Br)c(C(C)NC(=O)c2ccccc2)cc1OC (stereo unspecified),.,13.1µM,.,.,.,11.7µM
O=C(CC[C@H]1O[C@@H](n2cnc3c(NC(=O)c4ccccc4)ncnc32)[C@H](O)[C@@H]1O)NCC(F)(F)F,/,/,/,.,/,/
CCOC(=O)c1cnc2c(C(=O)OC)cccc2c1NCc1ccco1,.,?,.,.,.,/
O=C(OCc1nnc(-c2ccc(Cl)cc2)o1)c1ccc(O)cc1,.,.,19.0,.,28.3,.
SMILES,SARS PLpro yeast,Pf growth 48h,CHX counter,AMA1-RON2 inh,Shiga toxin inh,Pf growth 96h
O=C(Nc1ccc(Cl)cc1)Nc1ccc(-c2cnco2)cc1,.,?,20,.,.,?
Cc1ccc2nc3c(c(N)c2c1)CCN3C,.,.,.,.,.,?
COc1ccc(NC(=S)N2CCN(S(=O)(=O)c3ccc(OC)cc3)CC2)cc1,.,?,.,.,.,.
COC(=O)c1ccc(Cn2nc(C)c([N+](=O)[O-])c2C)o1,.,.,.,.,.,13µM
CSCC[C@H](NC(=O)[C@@H]1CCCN1C(=O)CNC(=O)[C@H](CCCCN)NC(=O)[C@H](Cc1cnc[nH]1)NC(=O)[C@H](CO)NC(=O)[C@H](CC(C)C)NC(=O)[C@H](CCCNC(=N)N)NC(=O)[C@@H]1CCCN1C(=O)[C@H](CCCNC(=N)N)NC(=O)[C@H](CCC(N)=O)NC(=O)[C@H](CCCNC(=N)N)NC(=O)[C@H](CCCNC(=N)N)NC(=O)[C@H](Cc1ccccc1)NC(=O)[C@@H](N)CCCCN)C(=O)N1CCC[C@H]1C(=O)N[C@@H](Cc1ccccc1)C(=O)O,/,/,.,/,.,/
O=C(C1CCN(Cc2cn[nH]c2-c2ccc(F)cc2F)CC1)N1CCOCC1,.,.,.,.,.,.
O=C(NCc1cccs1)c1ccc(N2CCCCC2)nc1,/,?,53.1,.,112.1,.
CCc1cc(C(=O)Nc2cc(S(=O)(=O)N3CCCCC3)ccc2N2CCN(C)CC2)sc1C,/,/,/,.,/,/
CCCc1cc(=O)oc2cc(OC(C)C(=O)NCc3ccccn3)c(Cl)cc12 (stereo unspecified),.,.,.,.,.,10µM
Cc1cc(C)cc(N(CC(=O)NCc2ccco2)S(=O)(=O)c2ccccc2)c1,.,?,.,.,48,.
C/C(=N/NC(=O)CN1CCN(Cc2ccccc2)CC1)c1ccc([N+](=O)[O-])cc1,.,.,.,.,.,.
O=C(NCC1OCCc2ccccc21)c1ccc(NC(=O)c2ccc(Cl)cc2)cc1 (stereo unspecified),.,?,.,.,.,.
CC(C)Cn1nc(NC(=O)C(C)(C)C)c2cc3ccccc3nc21,.,9.3µM,.,.,.,?
O=S(=O)(c1ccc(Br)s1)N1CCN(c2ccnc3cc(Cl)ccc23)CC1,.,?,15,.,.,?
O=C(Nc1ccc(N2CCOCC2)c(S(=O)(=O)Nc2ccccc2Cl)c1)c1ccccc1,.,10µM,/,.,/,?
Cn1cc(Br)c(C(=O)NC2C3CC4CC(C3)CC2C4)n1 (stereo unspecified),.,.,.,.,.,.
CCOc1ccc(CNC(=O)c2ccc(Sc3ccc(Cl)cc3)c(NC(C)=O)c2)cc1OC,.,.,.,.,.,.
CNCCc1ccccc1,.,.,.,/,.,.
CN(CC(O)COCc1ccc2c(c1)OCO2)C1CCCCC1 (stereo unspecified),.,.,.,.,.,.
COc1ccc(C2C3C(C)=NN=C3CC(C)(O)C2C(C)=O)cc1 (stereo unspecified),.,.,.,.,.,.
Clc1ccccc1OCCn1nnc2ccccc21,.,.,44.9,.,62.9,.
Cc1occc1-c1nnc(SCC(=O)NCC2CCCO2)n1C (stereo unspecified),.,.,.,.,.,2.3µM
O=C(Nc1ccc2nc(-c3ccco3)c(-c3ccco3)nc2c1)N1CCCC1,/,/,30.1,/,61.6,/
CN(C1=NC(=O)C(CC(=O)Nc2ccc(Br)cc2)S1)c1ccc(O)cc1 (stereo unspecified),.,.,.,.,.,5.2µM
CCCCN1C(=O)C(CC(=O)NCCCCc2ccccc2)CC(C(=O)N(C)C)=C1C (stereo unspecified),/,/,/,.,/,/
CCn1c(-c2ccccc2)csc1=Nc1ccc(O)cc1,.,.,48,.,82,?
CC(C)N1CCN(Cc2c[nH]c3ccccc23)CC1CCO (stereo unspecified),/,.,.,.,.,.
C(=N\NC1=Nc2cccc3cccc1c23)/c1ccccn1,.,?,53.2,.,97.5,?
